Compound activity: PubChem BioAssay, National Center for Advancing Translational Sciences (NCATS)
CHX counter = Cycloheximide Counterscreen for Small Molecule Inhibitors of Shiga Toxin; cell reporter, cycloheximide protein synthesis inhibition counterscreen; max response, %; 12% of 300,000 active; in the data active = max response mostly above about 13%, no sharp cut-off; inactive = mostly below about 14%; also: read at 38.3 µM for the half of the compounds with a filed dose; 0% is about no effect
VACV mCherry inh = qHTS for Stage-Specific Inhibitors of Vaccinia Orthopoxvirus: mCherry Reporter Primary qHTS; AID 720579, 2013; Potency, µM (series often up to 36.5 µM), for inactives: at the highest dose activity change, negative = inhibition, most hits filed as inhibitors; Vaccinia virus mCherry reporter infection, fluorescence; 0.63% of 310,000 active; calls by dose curve; tested in A549 cells; also: potency is read from the fitted curve at half-maximal effect; % is scaled to controls: 0 for no effect and ±100 for the full control effect; nearly all actives have a fitted effect of over 35% in size
Marburg entry inh = qHTS for inhibitors of binding or entry into cells for Marburg Virus; Marburg virus pseudotyped entry inhibition, cell reporter; 1.8% of 300,000 active; AID 540276, 2011; Potency, µM (highest dose often 37.8 µM), inactives show at the highest dose activity change, negative = inhibition, most hits filed as inhibitors; calls by dose curve; tested in HEK293 cells; also: potency is read from the fitted curve at half-maximal effect; % is scaled to controls: 0 for no effect and ±100 for the full control effect
Shiga toxin inh = A qHTS for Small Molecule Inhibitors of Shiga Toxin; 9.2% of 290,000 active; Vero cells, Shiga toxin protein synthesis inhibition reporter; inhibition, % at 38.7 µM; AID 2315, 2010; in the data active = inhibition mostly above about 28%, no sharp cut-off; inactive = mostly below about 43%; also: 0% is about no effect
Vaccinia Venus = qHTS for Stage-Specific Inhibitors of Vaccinia Orthopoxvirus: Venus Reporter Primary qHTS. Vaccinia virus Venus reporter expression, fluorescence. Potency, µM (doses to about 36.5 µM), for inactives: top-dose activity change, negative = inhibition, usual class: inhibitors. 0.46% of 330,000 active; calls by dose curve; tested in A549 cells; also: potency is read from the fitted curve at half-maximal effect; % is scaled to controls: 0 for no effect and ±100 for the full control effect; nearly all actives have a fitted effect of over 30% in size
LASV entry inh = qHTS for Inhibitors of binding or entry into cells for Lassa Virus. Potency, µM (top dose mostly 37.9 µM), for the others: at the top dose activity change, negative = inhibition, most hits filed as inhibitors. AID 540256, 2011. Lassa virus pseudotype entry inhibition, cell reporter. 1.2% of 300,000 active; calls by dose curve; tested in HEK293 cells; also: potency is read from the fitted curve at half-maximal effect; % is scaled to controls: 0 for no effect and ±100 for the full control effect; nearly all actives have a fitted effect of over 50% in size
Numbers without * were called inactive; i = inactive; ? = inconclusive; · = no result given; + = active, no number; [ ] = dose if it differs, or a comment. Shown is part of a subset that was picked to be rich in hits.

SMILES | CHX counter | VACV mCherry inh | Marburg entry inh | Shiga toxin inh | Vaccinia Venus | LASV entry inh
COc1ccc(/C=N/N2CCN(C)CC2)c(OC)c1OC | 5 | -10% | 6%[46.1 µM] | 10 | 1% | ·
CCCC(C)NC(=O)/C=C/c1cccc([N+](=O)[O-])c1 (centres undefined) | 11* | · | -1% | -1 | -16% | -28%
Cc1[nH]c2ccccc2c1C(=O)CCl | -1 | ? | · | -1 | ? | ·
COc1ccc(NC2=C(NC(C)=O)C(=O)c3ccccc3C2=O)cc1 | 7 | -10% | ? | 25 | -15% | ?
CCN(CC)c1ccc(C(=O)NNC(=O)CCl)cc1 | 31* | -6% | -21%[46.1 µM] | 51 | -9% | ?
O=C(CCN1C(=O)c2ccccc2S1(=O)=O)Nc1ccccc1 | 1 | · | · | -5 | · | ·
Cc1cc(C)nc(SCC(=O)N/N=C\C(Br)=C\c2ccccc2)n1 | 5 | -11% | -26% | -7 | -18% | -7%
CCCCOc1ccc(-n2nc(C)cc2C)nn1 | 29* | · | 16% | 55* | -23% | 30%
Cc1ccccc1-n1c(SCC(=O)N/N=C/C=C/c2ccccc2[N+](=O)[O-])nc2ccccc2c1=O | -3 | -20% | 7.1µM* | -9 | -16% | ?
O=c1[nH]c(SCc2cccc(Cl)c2)nc2[nH]ncc12 | 20* | · | · | 17 | · | ·
Cn1cccc1C1Nc2ccccc2NC2=C1C(=O)CC(C)(C)C2 (centres undefined) | 31* | -15%[1.46 µM] | 0% | 64 | -15% | ?
CCCCc1ccc(NC(=O)CC(C)C)cc1 | 29* | i | ? | 66* | -16% | -4%
Cc1ccc(CNCc2c(C(=O)O)n(Cc3ccc(C)cc3)c3cc(C)ccc23)cc1 | · | 11µM* | · | · | ? | ?
CC1CC(C)CN(C(=O)c2cc3ccccc3o2)C1 (centres undefined) | · | -9% | 21% | · | -15% | 11%[46.1 µM]
C=CCNC(=O)c1cc(-c2ccc(Br)cc2)on1 | 24* | · | ? | 89* | · | -17%
Cc1cc(OCC(=O)N2CCOCC2)cc2oc(=O)c3ccccc3c12 | 21* | · | ? | 36* | -14% | 1%
Cc1cc(=O)[nH]c(N/N=C/c2cccc([N+](=O)[O-])c2)n1 | -1 | · | -1% | -7 | · | 6%
COc1ccc(NC(=O)/C=C/c2cccc(Br)c2)cn1 | 27* | -17% | ? | 55* | -17% | ?
O=C(NCc1ccco1)c1cc(-c2ccco2)on1 | 31* | · | -3% | 74* | · | 20%
COc1ccc(CC(=O)Nc2nc(-c3cccnc3)cs2)cc1 | -4 | -11% | -5% | -10 | -4% | ?
CCN(CC)c1ccc(/C=C/c2sc3ccccc3[n+]2CCCCI)cc1 | · | i | · | · | i | ·
COC(=O)N/N=C(\C)c1cccc(C(F)(F)F)c1 | 29* | i | -1%[46.1 µM] | 34 | -3% | 9%
COCCN=c1scc(-c2ccco2)n1/N=C/c1ccc(O)c(O)c1O | 11 | -27% | 0%[46.1 µM] | 54 | -12% | -25%
COc1ccc(OC)c(NC(=O)Nc2cnccn2)c1 | 16* | i | -12%[46.1 µM] | 46 | -19% | 9%[46.1 µM]
CN(C)S(=O)(=O)Oc1cc(Cl)ccc1C(=O)Nc1ccc(F)cc1F | 35* | i | 3%[46.1 µM] | 42 | -2% | -8%
SMILES | CHX counter | VACV mCherry inh | Marburg entry inh | Shiga toxin inh | Vaccinia Venus | LASV entry inh
CN1C(=O)C(=Cc2ccccc2OCc2ccccc2Cl)C(=O)N(C)C1=O | 10 | i | 9%[46.1 µM] | -1 | 2% | 2%
O=C(CCc1nc2sc3c(c2c(=O)[nH]1)CCCC3)NCCOc1ccccc1 | · | -10% | 20% | · | 1% | ?
O=C(Nc1cccc(C(F)(F)F)c1)C1(c2ccccc2)CC1 | -2 | -7% | 12% | -7 | 0% | -14%
Cc1cc(C)n(C(=O)CNC(=O)c2cccc(F)c2)n1 | -3 | i | -13%[46.1 µM] | 3 | -17% | -8%[46.1 µM]
S=C(Nc1cccnc1)N1CCc2ccccc21 | -1 | · | · | -4 | · | ·
Cc1ccc(NC(=S)c2ccncc2)cc1 | 18 | · | · | 5 | · | ·
CCN(CC)S(=O)(=O)c1ccc(O)c(C(=O)OCC(=O)N2CCCC2)c1 | -3 | 8% | ? | -11 | 5% | ·
Cc1ccc(NC(=O)c2oc3ccccc3c2C)nc1 | 63* | -10% | ? | 88* | -8% | -23%[46.1 µM]
Cc1nc2ccc(NC(=O)N3CCCCC3)cc2s1 | 28* | -6% | ? | 41* | -6% | 29%[14.3 µM]
CC(=O)Nc1cccc(/C(C)=N/NC(=O)c2ccc(CN3CCOCC3)cc2)c1 | 10 | -1% | 8%[46.1 µM] | 10 | -3% | -15%
COc1ccc(C(=O)N/N=C(\C)CC(=O)N2CCN(C=O)CC2)cc1 | 31* | -13% | ? | 24 | -3% | ?
Fc1ccc(Nc2ccnc(Nc3ccc(F)cc3)n2)cc1 | 72* | 10µM* | 8% | + | 11µM* | 1%
Cc1ccc(O[C@@H]2[C@H](O)CO[C@@H]2/C=C/C#Cc2ccc(C(C)(C)C)cc2)cc1 | · | · | -35%[14.2 µM] | · | · | ·
N#Cc1ccsc1NC(=O)COC(=O)c1cc2ccccc2cc1O | 31* | -21% | 6% | 84* | -9% | 13%
Cc1ccc(SCC(=O)Nc2ccc(N3CCN(C)CC3)c(F)c2)c(C)c1 | 24* | -7% | · | 37 | -27% | ·
O=C(Nc1ccon1)c1csc2ccccc12 | 9.7* | · | 1% | 31 | · | 19%
Cc1nc2ccc([N+](=O)[O-])cc2[nH]1 | 9 | -12% | 8%[46.1 µM] | -2 | -1% | 6%[46.1 µM]
Cc1cccc(C(=O)N(Cc2ccccc2F)C2CCS(=O)(=O)C2)c1 (centres undefined) | · | -6% | -7%[46.1 µM] | · | 2% | -2%[46.1 µM]
CCOC(=O)c1oc2ccc(Cl)cc2c1NC(C)=O | -5 | -12% | · | -17 | -7% | ·
Cc1ccc(NC(=O)Nc2cn(C)c(=O)c3ccccc23)c(Cl)c1 | · | -5% | · | · | -6% | -11%[46.1 µM]
COc1ccc(-c2cc3ccc(OC)cc3cn2)cc1 | · | -19% | · | · | -8% | ·
Cc1ccc(C(=O)O/N=C(\N)c2ccc(C(F)(F)F)cn2)cc1 | 17 | -13% | 12%[46.1 µM] | 52 | -14% | -10%[46.1 µM]
Cc1cccc(NC(=S)NNc2ncc(C(F)(F)F)cc2Cl)c1 | 7 | -27% | ? | -14 | ? | 18µM*
CCOC(=O)C1(C)CCN1C(=O)COc1ccc(C(C)(C)C)cc1 (centres undefined) | · | 27% | · | · | 9% | ·
